Test results as given in PubChem BioAssay (Tox21).
Inconclusive results are not listed. Where a call stands in place of a potency, no number is given. Values without a mark were called inactive. The source made the active and inactive calls. The call rests on the fitted dose curve.

Assay: qHTS assay to identify small molecule agonists of the AP-1 signaling pathway - cell viability counter screen (AID 1159525); further: nearly all actives have a fitted effect of over 55% in size
Settings: ME-180 (cervical carcinoma) AP-1-bla cells viability, ATP luminescence, 5 h; series mostly up to 76.8 µM
Description: National Center for Advancing Translational Sciences [NCATS]
NIH Chemical Genomics Center [NCGC]
U.S. Environmental Protection Agency [EPA]
National Institutes of Environmental Health Sciences [NIEHS]
National Toxicology Program [NTP]
U.S. Food and Drug Administration [FDA]
Activator protein-1 (AP-1), a transcription factor, plays an important role in tumor genesis by regulating genes involved in cell proliferation, differentiation, apoptosis, and angiogenesis. AP-1 activity is induced by a complex network of signaling pathways that involves extracellular signals, such as growth factors. The AP-1 protein complex formed from c-Fos and c-Jun binding to the AP-1 response element results in transcriptional activation of genes containing such elements within their promoter.
Low molecular weight molecules have been discovered and developed to modulate various components of these signaling pathways, for example, MAP kinase inhibitors. However, many points of pathway modulation remain untested due to the lack of chemical probes making this signaling locus of general interest.
Using a beta-lactamase reporter-gene under control of the AP-1 response element, a cell-based assay [CellSensor(TM) AP-1-bla ME-180 developed by Invitrogen Corp.] was used to measure EGF-induced signaling. The Tox21 10K library compounds were measured for their ability to positively modulate the action of EC50 EGF on reporter gene activity. Compounds were screened in a 15-pt titration series in 1536-well format. The cytotoxicity of the Tox21 compound library against this cell line was tested in parallel by measuring the intra cellular ATP content in the same wells.
Tox21 Assay Protocol Summary:
2500 cells/5uL in Opti-MEM medium containing 0.5% dialyzed FBS, 0.1 mM NEAA, 1 mM sodium pyruvate and 10 mM HEPES was dispensed into 1536-well black wall/clear bottom plates using a Multidrop dispenser and cells were cultured at 37 degrees Celsius overnight. Next day 23 nL of compounds dissolved in DMSO, positive controls or DMSO were delivered to each well using a pin tool. The plates were incubated at 37 degrees Celsius for 5 hours. 1 uL of LiveBLAzerTM B/G FRET substrate (Solution A+B+C+D) was added to each well using a Flying Reagent Dispenser. After incubated at room temperature for 2.5 hours the plates were measured on an EnVision plate reader at Excitation 405nm, Emission1=460nm and Emission 2=530nm. The %Activity was determined from the ratio of 460nm/530nm.
After the plates were read for Beta-Lactamase assay on Envision; 3 ul Cell Titer Glo (Promega) was added to measure the cytotoxicity and the plates were then incubated at RT in dark for 30 min. The luminescence was read on ViewLux (Perkin Elmer, Shelton, CT) using 6 sec exposure. ViewLux data was expressed as relative luminescence units.
For primary data analysis, raw plate reads for each titration point were first normalized relative to […] EGF control (100%) and DMSO only wells (basal, 0%).
For primary data analysis for viability assay, raw plate reads for each titration point were first normalized Tetra n-octyl ammonium bromide control (-100%) and DMSO (control, 100%).
Potency means the concentration at half of the fitted maximal effect.

Compound | Potency | viability change, negative = cytotoxic
COC(=O)c1ccc([N+](=O)[O-])cc1 | inactive | –
CN[C@H]1CC[C@@H](c2ccc(Cl)c(Cl)c2)c2ccc(S(N)(=O)=O)cc21 | inactive | –
C=CC(C)(C)O | inactive | –
O=C1CCC/C=C\CCCCCCCCCC1 | inactive | –
CC(=O)CC(N)=O | inactive | –
CCCCCCCCCCCCS(=O)(=O)Cl | – | -17.5% [at 15.8 µM]
Nc1ccc(Cl)c([N+](=O)[O-])c1 | inactive | –
CCc1cccc(C)c1N(C(=O)CS(=O)(=O)O)C(C)COC (stereo not given) | inactive | –
c1ccc(C[P+](c2ccccc2)(c2ccccc2)c2ccccc2)cc1 | inactive | –
Clc1cccc(Cl)n1 | inactive | –
CCOc1nc(F)cc2nc(S(=O)(=O)Nc3c(Cl)cccc3C(=O)OC)nn12 | inactive | –
O[Si](c1ccccc1)(c1ccccc1)c1ccccc1 | inactive | –
Nc1ccc2c(S(=O)(=O)O)cccc2c1S(=O)(=O)O | inactive | –
Nc1cc([N+](=O)[O-])ccc1Cl | inactive | –
CN1CC[C@H](c2c(O)cc(O)c3c(=O)cc(-c4ccccc4Cl)oc23)[C@H](O)C1 | inactive | –
CCCCCCCCCCCCCCCCC(C(=O)O)C(O)(CC(=O)O)C(=O)O (stereo not given) | 21.3 µM (active) | –
CCN(CC)c1ccc2c(c1)Oc1cc(N(CC)CC)ccc1C21OC(=O)c2ccccc21 | inactive | –
CCSCC | inactive | –
O=S(=O)(c1ccc(OCc2ccccc2)cc1)c1ccccc1O | inactive | –
CC1=CC[C@@H](C(C)(C)O)CC1 | inactive | –

Compound | Potency | viability change, negative = cytotoxic
O=C1OC(O)C(C(Cl)Cl)=C1Cl (stereo not given) | inactive | –
C=CC(=O)OCC(Br)CBr (stereo not given) | inactive | –
Cc1cccc2c1ccc1ccccc12 | inactive | –
Cc1c[nH]c(=O)[nH]c1=O | inactive | –
CC(C)(C)C1=CC(=O)C(C(C)(C)C)=CC1=O | inactive | –
C=C1CC[C@H]2O[C@]2(C)CC[C@@H]2[C@@H]1CC2(C)C | inactive | –
CN(C)CCOc1ccc(/C(=C(/CCCl)c2ccccc2)c2ccccc2)cc1 | 36.4 µM (active) | –
C=COCCCC | inactive | –
Oc1ccc2c(c1)CCC2 | inactive | –
Nc1cccnc1N | inactive | –
N#Cc1ccc(C/C(=N/NC(=O)Nc2ccc(OC(F)(F)F)cc2)c2cccc(C(F)(F)F)c2)cc1 | inactive | –
c1ccc(-c2nc3ccccc3[nH]2)cc1 | inactive | –
CCCC(C)C=O (stereo not given) | inactive | –
O=C(Nc1ccc([N+](=O)[O-])cc1)Nc1ccc([N+](=O)[O-])cc1 (tested in a mixture with another compound) | inactive | –
O=C(Cl)c1ccc(Cl)cc1Cl | inactive | –
C=C(C)C1CCC(C)CC1O (stereo not given) | inactive | –
CCc1cccc(CC)c1 | inactive | –
c1ccc(-c2ccccc2-c2ccccc2)cc1 | inactive | –
CCCC(=O)c1cc(O)c(O)cc1O | inactive | –
[Cl][Dy]([Cl])[Cl] | inactive | –
